# A selection: hits, their analogues and other compounds. The true share with any hit is near 1.9%.
# IEC-6 cytotox = IEC-6 cytotoxicity, counter-screen for KLF5 inhibitors; luminescence viability; inhibition, % at 5 µM; hit rate 0.78% among 290,000; AID 1825; in the data active = inhibition above about 22%;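 note: 0% = plate median of test compound wells and 100% = cytotoxic reference compound wells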
# KLF5 inhibitor = inhibitors of KLF5 expression. DLD-1 KLF5 promoter-luciferase reporter, luminescence. AID 1700. hit rate 0.23% among 290,000. inhibition, % at 5 µM;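 active = inhibition above a per-plate limit of that plate's mean compound inhibition plus 3 SD, cut at about 60% in these data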;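 note: 0% = DMSO wells and 100% = LY294002 at 200 µM; higher means less KLF5 promoter-driven luciferase light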
# APP 5UTR inh = APP translation inhibition; SH-SY5Y APP 5'UTR-luciferase reporter, luminescence; inhibition, % at 2 µM; hit rate 0.82% among 190,000;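 active = inhibition above a set limit, derived from the sample mean plus 3 SD, cut at about 45% in these data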
# Ba/F3 V617F tox = loss of viability in JAK2V617F-driven Ba/F3 cells; Ba/F3 EpoR-JAK2V617F viability, ATP luminescence; inhibition, % at 5.6 µM; hit rate 1.1% among 220,000; AID 1446;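 active = inhibition above the campaign mean plus 3 SD over all tested compounds, cut at about 24% in these data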;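 note: cytokine-independent growth of Ba/F3 cells driven by EpoR plus mutant JAK2; 0% = DMSO-treated cells and 100% = JAK inhibitor I control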
# BaF3 parental = counter-screen for JAK2V617F inhibitors: parental Ba/F3 viability inhibitors; hit rate 1.1% among 220,000; inhibition, % at 5.6 µM; CellTiter-Glo ATP luminescence; AID 1486;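 active = inhibition above a per-campaign cutoff, the mean inhibition of all tested compounds plus 3 SD, cut at about 27% in these data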;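 note: 0% = DMSO wells and 100% = JAK Inhibitor I control wells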
# An asterisk follows results filed as active; nt = no result shown.
SMILES,IEC-6 cytotox,KLF5 inhibitor,APP 5UTR inh,Ba/F3 V617F tox,BaF3 parental
Cc1cc(Oc2cnn(C(C)(C)C)c(=O)c2Cl)cc(C(C)C)c1,0,-6,-24,-2,2
COc1ccc(NS(=O)(=O)c2cc(NC(=O)c3cnc(C)cn3)ccc2N2CCCC2)cc1,4,-22,-24,4,7
CCOc1ccc(N/C(SCc2cccc([N+](=O)[O-])c2)=C(/C#N)C(N)=O)cc1,-18,1,10,1,13
O=C1NC(=Nc2ccccc2)SC1Cc1cccc(Cl)c1Cl (centres undefined),0,-21,6,0,6
C=C(C)COc1ccc(-c2ncncc2-c2ccc(Br)cc2)c(O)c1,-8,6,nt,nt,nt
CC(C)CCNC(=O)c1ccc(C2SCC(=O)N2Cc2ccco2)cc1 (centres undefined),-3,10,4,-3,1
CCCCN(Cc1ccccc1)S(=O)(=O)c1ccc2[nH]c(=O)oc2c1,12,-3,49*,4,4
c1ccc2c(NCCCN3CCOCC3)c3ccccc3nc2c1,5,-29,63*,-5,3
O=C(CP(=O)(c1ccccc1)c1ccccc1)Nc1cccc(CP(=O)(c2ccccc2)c2ccccc2)c1,-3,11,nt,5,5
CCCCC(=O)Nc1ccc(C(=O)N2CCC(C(=O)OCC)CC2)cc1,2,-11,3,-4,38*
Cc1ccc(CC(=O)NCCS(=O)c2ccc(Cl)cc2)cc1 (centres undefined),4,-21,-16,-4,0
COCC(C)NCc1cccc([N+](=O)[O-])c1 (centres undefined),-2,7,-27,3,5
Cc1ccc(NS(=O)(=O)c2ccc3c(c2)n(C)c(=O)n3C)c(C)c1,1,-5,nt,nt,nt
COc1ccc(/C=C/c2cc(-c3ccc(C)cc3)o[n+]2C)cc1,2,50,-1,101*,93*
COc1ccccc1NC(=S)N(Cc1ccco1)Cc1cc2cc(C)c(C)cc2[nH]c1=O,3,-5,92*,9,7
Cc1cc(C[n+]2ccccc2)c2nsnc2c1,2,-33,10,59*,59*
CN(C)CCCNC(=O)/C(=N\O)c1ccccc1,-3,10,4,2,6
CCOC(=O)N1CCN(c2ncnc3c2[nH]c2ccc(F)cc23)CC1,9,-14,-19,23,42*
CC(C)N(Cc1cc2ccccc2[nH]c1=O)C(=O)C1CCCCC1,2,-13,-26,-2,28*
Cc1ccc(-n2c(-c3ccccc3)cc(=O)nc2C)cc1,-1,6,15,-2,1
CCCCC(CC)CNC(=O)c1cc2ccccc2c(=O)o1 (centres undefined),0,-32,9,1,8
Cc1c(NC(=O)COC(=O)C(c2ccc(Cl)cc2)C(C)C)c(=O)n(-c2ccccc2)n1C (centres undefined),-5,-9,nt,-2,97*
COc1ccccc1N(CC(=O)NCCC1=CCCCC1)S(=O)(=O)c1ccccc1,-1,-27,14,2,9
CC[n+]1ccc(C)c2cc(P(=O)(c3ccccc3)c3ccccc3)ccc21,0,-44,9,-2,2
Cc1cc(C(=O)N/N=C2\CCCc3ccccc32)c(C)o1,8,-18,68*,0,7
SMILES,IEC-6 cytotox,KLF5 inhibitor,APP 5UTR inh,Ba/F3 V617F tox,BaF3 parental
O=C(O)c1ccccc1C(=O)N1CCN(C(=O)c2ccccc2Cl)CC1,-7,-45,2,-1,5
CCOc1ccccc1NC(=O)CN(c1ccc(OC)cc1)S(=O)(=O)c1c(C)noc1C,2,-6,89*,79*,75*
BrC(=C\c1ccccc1)/C=N/Nc1nc(N2CCOCC2)nc(N2CCOCC2)n1,13,-7,63*,2,6
CC1Cc2ccccc2N1C1=CC(=O)CCC1 (centres undefined),3,-14,-36,54*,66*
CC(=O)N(Cc1cccnc1)Cc1cc2ccc(C)cc2[nH]c1=O,2,-14,10,-3,95*
COc1cc(SC)ccc1C(=O)N1CCN(c2ccccc2OC)CC1,31*,36,14,13,20
Cc1cc(S(=O)(=O)N2CCN=C2c2ccccc2)ccc1F,1,-35,-7,1,3
COc1ccnc(Oc2ccc(F)cc2)c1-c1ncn[nH]1,4,-3,6,0,0
CCCS(=O)(=O)c1ncc(Cl)c(C(=O)Nc2ccc(S(=O)(=O)Nc3ncccn3)cc2)n1,-5,-26,nt,nt,nt
Cc1ccc2c(Cl)cc(Cl)c(OCC(=O)NC(=O)NCc3ccco3)c2n1,1,-2,-20,-2,4
